The values below come from PubChem BioAssay (Tox21).

Inconclusive results are not listed. A number with no mark means an inactive call. Activity calls are given as the source filed them. Unless noted, calls come from the whole dose curve; as a rule, active = well fitted curve in the direction sought with a large enough effect in the repeat runs; inconclusive = weak or mixed curves; inactive = no such curve, though single readings can be large; an effect the other way counts as inactive or inconclusive.

The nature of test [1]: qHTS assay to identify small molecule agonists of the vitamin D receptor (VDR) signaling pathway - cell viability counter screen (AID 743224). Note: series mostly up to about 63 µM; % is set by controls: 0 for no effect and ±100 for the full control effect; nearly all actives have a fitted effect of over 50% in size. Summed up: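 Cells: VDR-bla, 2,000/well, settled 4 h. Treatment: compounds in DMSO, 16 h, 37C/5% CO2. Readout: CellTiter-Glo luminescence after 30 min RT.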
(In general: Quantitative high-throughput screening tests each substance at several concentrations.)

A short description of test [2]: qHTS assay to identify small molecule agonists of the NFkB signaling pathway (AID 1159509; active = well fitted curve in the direction sought with a large enough effect in the signal ratio in the repeat runs, not every such curve was filed as active; the % refers to the signal ratio; note: series mostly up to about 61 µM; % is set by controls: 0 for no effect and ±100 for the full control effect). In a few lines:
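Pathway activation was measured in ME-180 cells stably expressing beta-lactamase under NF-kB response element control. Substrate cleavage was read as the 460/530 nm emission shift after 5 hr compound incubation.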

Test [3] is described as follows: qHTS assay to identify small molecule agonists of the NFkB signaling pathway - cell viability counter screen (AID 1159515; calls by dose curve; note: series mostly up to about 61 µM; % is set by controls: 0 for no effect and ±100 for the full control effect; nearly all actives have a fitted effect of over 55% in size). Summed up: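 Cells are seeded (2,000 NFkB-bla ME-180 per well), rested overnight, and dosed with DMSO-dissolved compounds for 5 hr at 37 C. Viability is then read by CellTiter-Glo luminescence after 30 min at room temperature.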
Test [4] is described as follows: qHTS assay to identify small molecule agonists of the endoplasmic reticulum stress response signaling pathway (AID 1159516; active = well fitted activation curve with a large enough effect in the signal ratio in the repeat runs, not every such curve was filed as active; the % refers to the signal ratio; note: % is set by controls: 0 for no effect and ±100 for the full control effect). In a few lines:
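Cells are seeded at 1,500 per well and incubated overnight. Compounds in DMSO are added for 5 hr at 37 C, then beta-lactamase FRET substrate for 2 hr at room temperature, and fluorescence at 460 and 530 nm is measured.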

A short description of test [5]: qHTS assay to identify small molecule agonists of the endoplasmic reticulum stress response signaling pathway - cell viability counter screen (AID 1159517; calls by dose curve;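 note: HeLa cells carrying an ER stress response element beta-lactamase reporter; series mostly up to about 61 µM; % is set by controls: 0 for no effect and ±100 for the full control effect; nearly all actives have a fitted effect of over 50% in size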). In a few lines: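 ESRE-bla HeLa cells (1,500/well) were plated overnight at 37 C and exposed to compounds for 5 hr. After the 2 hr beta-lactamase substrate read, CellTiter-Glo went into the same wells, and luminescence was read after 30 min at room temperature.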

Test [6] is described as follows: qHTS assay to identify small molecule antagonists of the retinoid-related orphan receptor gamma (ROR-gamma) signaling pathway - cell viability counter screen (AID 1159520). Note: % is set by controls: 0 for no effect and ±100 for the full control effect; nearly all actives have a fitted effect of over 50% in size. Summed up:
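Cytotoxicity was read from cellular ATP (CellTiter-Glo luminescence) after 16 hr at 37 C with 1 uM doxycycline induction. The inducer was added 2 hr after compound transfer to Tet-on ROR gamma CHO cells.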

Test [7] deals with Nuclear receptor ROR-gamma (Homo sapiens) (UniProt P51449). Description: qHTS assay to identify small molecule antagonists of the retinoid-related orphan receptor gamma (ROR-gamma) signaling pathway (AID 1159521; note: top concentration of the series differs between compounds; % is set by controls: 0 for no effect and ±100 for the full control effect; nearly all actives have a fitted effect of over 50% in size). In a few lines: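 Luminescence readout (ONE-Glo, 30 min RT) after 16 h doxycycline induction; loss of signal scored as antagonism. CHO cells with TET-inducible RORγ and RORE-LUC reporter; compounds added 2 h before 1 uM final doxycycline.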

A short description of test [8]: qHTS assay to identify small molecule agonists of the AP-1 signaling pathway - cell viability counter screen (AID 1159525; calls by dose curve; note: nearly all actives have a fitted effect of over 55% in size). In a few lines: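 Intracellular ATP by Cell Titer Glo luminescence (30 min, RT) in the same ME-180 AP-1-bla wells after the 5 h compound exposure at 37 °C. Normalised to tetra n-octyl ammonium bromide and DMSO controls.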
Test [9] in a line: qHTS assay to identify small molecule agonists of the AP-1 signaling pathway (AID 1159526; calls by dose curve; note: % is set by controls: 0 for no effect and ±100 for the full control effect).
Test [10] has as its target Retinoic acid receptor RXR-alpha (Homo sapiens) (UniProt P19793). The test is described as follows: qHTS assay to identify small molecule agonists of the RXR signaling pathway (AID 1159527; calls by dose curve; note: nearly all actives have a fitted effect of over 35% in size; note: potency is the fitted concentration of half-maximal effect). In a few lines:
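Agonist mode; 9-cis retinoic acid positive control. HEK 293T UAS-bla reporter cells, 2% charcoal-stripped FBS, 16 hr compound exposure at 37 C/5% CO2. LiveBLAzer B/G FRET substrate 2 hr RT; ex 405, em 460/530 nm.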

A short description of test [11]: qHTS assay to identify small molecule agonists of the RXR signaling pathway - cell viability counter screen (AID 1159529). In a few lines: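 Luminescence from CellTiter-Glo (30 min, RT) measured viability in the same wells as the beta-lactamase reporter readout. Cells: GeneBLAzer RXR-alpha HEK 293T, 2% charcoal-stripped FBS. Compound exposure 16 hr, 37 C.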
Test [12] is described as follows: qHTS assay to identify small molecule antagonists of the retinoid acid receptor (RAR) signaling pathway - cell viability counter screen (AID 1159551). Note: % is set by controls: 0 for no effect and ±100 for the full control effect; nearly all actives have a fitted effect of over 35% in size. Summed up:
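Cells (C3RL4) are plated, incubated overnight, dosed with compound in DMSO, then given retinol at 1 uM final. After 6 h at 37 C, CellTiter-Glo is added and luminescence read following 30 min at room temperature.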

A short description of test [13]: qHTS assay to identify small molecule antagonists of the retinoic acid receptor (RAR) signaling pathway (AID 1159552). In a few lines: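 Luminescence from a RARE luciferase reporter in C3RL4 cells served as read-out. Cells received compounds together with 1 uM final retinol and incubated 6 hr at 37 C before detection reagent was added for 30 min at room temperature.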

A short description of test [14]: qHTS assay to identify small molecule agonists of the retinoic acid receptor (RAR) signaling pathway (AID 1159553). Note: potency is the fitted concentration of half-maximal effect. Summed up:
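Seed C3RL4 reporter cells at 1,000 per well and incubate overnight at 37 C. Add compounds in DMSO, incubate 6 hr. Add luciferase reagent, wait 30 min at room temperature, read luminescence.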

Test [15] can be described thus: qHTS assay to identify small molecule antagonists of the estrogen related receptor (ERR) signaling pathway - cell viability counter screen (AID 1224818). Note: series mostly up to about 46 µM; % is set by controls: 0 for no effect and ±100 for the full control effect. In a few lines:
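ERR cells, 2,000/well; 6 h settle at 37 C/5% CO2; compound pin transfer (DMSO); 17.5 h at 37 C; CellTiter-Fluor, 30 min, fluorescence read.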

Test [16] can be described thus: qHTS assay to identify small molecule antagonists of the estrogen related receptor signaling pathway with the pleiotropic PPARgamma coactivator (PGC) cell viability counter screen (AID 1224822). Summed up: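 Multiplexed viability counter screen run in PGC/ERR cells treated with compounds for 17.5 h at 37 C; live-cell protease signal measured by CellTiter-Fluor fluorescence.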

The nature of test [17]: qHTS assay to identify small molecule antagonists of the vitamin D receptor (VDR) signaling pathway - cell viability counter screen (AID 743225). Summed up:
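Viability counter screen run in the same wells as the beta-lactamase reporter assay: HEK 293T VDR-UAS-bla cells, 16 h compound exposure at 37C with 3 nM (final) 1-alpha,25-dihydroxyvitamin D3. CellTiter-Glo luminescence, 30 min, room temperature.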

Chain of Retinoic acid receptor RXR-alpha (Homo sapiens) (P19793 whole entry, looked up): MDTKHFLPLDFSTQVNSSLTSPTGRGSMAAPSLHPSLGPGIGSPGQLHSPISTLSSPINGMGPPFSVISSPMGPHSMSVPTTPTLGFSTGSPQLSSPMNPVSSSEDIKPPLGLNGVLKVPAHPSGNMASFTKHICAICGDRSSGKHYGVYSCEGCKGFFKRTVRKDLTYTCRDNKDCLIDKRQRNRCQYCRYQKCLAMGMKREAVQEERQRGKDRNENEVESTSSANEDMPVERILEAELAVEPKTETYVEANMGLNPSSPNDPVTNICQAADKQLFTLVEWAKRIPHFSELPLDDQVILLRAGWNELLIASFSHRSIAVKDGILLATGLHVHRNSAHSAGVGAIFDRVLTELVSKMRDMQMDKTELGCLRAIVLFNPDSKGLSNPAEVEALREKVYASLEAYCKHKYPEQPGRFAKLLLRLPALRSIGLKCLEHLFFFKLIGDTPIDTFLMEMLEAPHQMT

Take `CN(CCO)CCO`: the Potency result in test [1], in test [5], in test [6], in test [7], in test [8] and in test [10] was “inactive” in each case. In addition, the Potency entry in [11], in test [12], in [13] and in [14] was “inactive” throughout. For the same compound, the call in test [2], in [3], in test [4] and in test [9] was inactive.

In the case of `O=c1[nH]c2ccccc2n1C1CCNCC1`, the Potency result in test [1], in [5], in test [6], in test [7], in test [8] and in test [10] was “inactive” throughout. In addition, the Potency result in test [11], in test [12], in test [13] and in test [14] was “inactive” in each case. Further, the result in test [2], in test [3], in test [4] and in test [9] was inactive.

Turning to `CCCCCCC(=O)CCCCCC/C=C/C[C@@H](O)[C@H](O)[C@@](N)(CO)C(=O)O`, the call in test [2], in test [3] and in [4] was inactive. Also, the Potency entry in [5] and in test [14] was “inactive” each time. The activity, negative = cytotoxicity in test [6] is 4.11% [at 19 µM]. Moreover, the activity change, negative = inhibition in [7] was -12.3% [at 19 µM]. Besides, the viability change, negative = cytotoxic in test [8] was -3.45% [at 15.8 µM]. The activation in [9] is -2.3% [at 15.8 µM]; in [10], 1.63% [at 15.8 µM]. Also, the activity change, negative = cytotoxicity in test [11] was 2.42% [at 15.8 µM]; in [12] it was 2.99% [at 19 µM]. For the same compound, the activity, negative = inhibition in test [13] was 6.01% [at 19 µM].

Regarding `C=C(C)[C@H]1CN[C@H](C(=O)O)[C@H]1CC(=O)O`, the Potency entry in test [1], in test [5], in test [6], in test [7], in [8] and in test [10] was “inactive” throughout. In addition, the Potency entry in test [11], in test [12], in test [13] and in [14] was “inactive” each time. The compound was called inactive in test [2], in test [3], in test [4], in test [9], in [15] and in test [16].

Regarding `Nc1c(Cl)c(F)nc(OCC(=O)O)c1Cl`, the Potency entry in test [1], in [17], in test [5], in test [6], in test [7] and in test [8] was “inactive” in each case. In addition, the Potency entry in test [10], in test [11], in [12], in test [13] and in [14] was “inactive” in each case. For the same compound, the compound was classed as inactive in [2], in [3], in [4] and in test [9].

In the case of `CCc1cc(OC)c(C[C@H](C)N)cc1OC`, the Potency result in test [1], in test [5], in test [6], in test [7], in [8] and in [10] was “inactive” throughout. Further, the Potency entry in test [11], in [12], in test [13] and in [14] was “inactive” throughout. Further, the call in test [2], in [3], in test [4] and in test [9] was inactive.

With `CCC(=O)OC1(c2ccccc2)CCN(C)CC1`, the Potency entry in test [1], in [5], in [6], in test [7], in test [8] and in test [10] was “inactive” each time. Also, the Potency result in [11], in [12], in test [13] and in test [14] was “inactive” in each case. Also, the call in test [2], in [3], in [4] and in test [9] was inactive.

For the compound `NNCc1ccccc1`, the Potency entry in test [1], in [5], in test [6], in test [7], in [8] and in [11] was “inactive” each time. Besides, the Potency entry in test [12] and in test [13] was “inactive” in each case. In addition, the call in test [2], in test [3], in [4] and in test [9] was inactive. In addition, the figures for the Potency in test [10] and in [14] were 22.3 µM (active) and 2.48 µM (active), respectively.
